Shiga toxin inh = Shiga toxin inhibition; Vero cells, Shiga toxin protein synthesis inhibition reporter; inhibition, % at 38.7 µM; actives 9.2% (n = 290,000); in the data active means inhibition mostly above about 28%, no sharp cut-off; inactive means mostly below about 43%; further: 0% is about no effect
NS1 function inh = inhibitors of influenza NS1 protein function | Potency, µM (doses to about 46.1 µM), inactives show at the top dose activity, positive = more growth | actives 0.4% (n = 270,000) | AID 2326; calls by dose curve; further: potency means the concentration at half of the fitted maximal effect; actives are rising curves; nearly all actives have a fitted effect of over 50% in size
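A cell-based growth assay was used: compounds that relieve NS1-induced slow growth of budding yeast raise OD600. Assay medium was yeast nitrogen base with ammonium sulphate and -URA supplement, pH 6.0, with 2% galactose.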
Pf growth 96h = P. falciparum growth inhibition at 96 hour, primary screen for plastid delayed-death inhibitors; P. falciparum luciferase reporter growth, 96 h; Potency, µM (titrated, usually from 28.7 µM), without a hit: top-dose activity change, negative = inhibition, actives largely listed as inhibitors; actives 6.9% (n = 320,000); further: potency means the concentration at half of the fitted maximal effect; on the % scale 0 is the no-effect control and ±100 the full control effect
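96 h incubation, 37 C, 5% CO2, of luciferase-reporter P. falciparum-infected RBCs (2% hematocrit, 0.05% parasitemia final) with test compounds; endpoint luminescence.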
Pf growth 48h = inhibits P. falciparum growth in the first generation, 48 h; P. falciparum luciferase growth in erythrocytes, 48 h; Potency, µM (series often up to 28.7 µM), for inactives: at the highest dose activity change, negative = inhibition, most hits filed as inhibitors; actives 5.9% (n = 310,000); AID 504832; further: potency means the concentration at half of the fitted maximal effect; on the % scale 0 is the no-effect control and ±100 the full control effect
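Parasite viability was followed by luminescence of a genomically integrated firefly luciferase. Cultures held 0.1% parasitemia at 2% hematocrit (final), incubated under 5% CO2 at 37 C.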
CHX counter = affects cycloheximide protein synthesis inhibition readout, counter-screen. cell reporter, cycloheximide protein synthesis inhibition counterscreen. max response, %. actives 12% (n = 300,000); in the data active means max response mostly above about 13%, no sharp cut-off; inactive means mostly below about 14%; further: read at 38.3 µM for the half of the compounds with a filed dose; 0% is about no effect
Numbers without * were called inactive. Compounds with a hit are over-represented: about 21% of the library has one in this group of screens. Unless noted, the call rests on the fitted dose curve; in most records, active means well fitted inhibition curve with a large enough effect; inconclusive means small, poorly fitted or top-dose-only effect, or another doubt; inactive means no such curve, though single readings can be large or run the other way.

How did COc1cccc(C2C(C#N)=C(N)N(c3ncn[nH]3)C3=C2C(=O)CCC3)c1 (centres undefined) do in these assays?
Shiga toxin inh: -3.7; NS1 function inh: -4.6%; Pf growth 96h: 10.0%; Pf growth 48h: -9.2%; CHX counter: -1.9

Results for CCn1c(-c2ccccc2Cl)nn(CC(=O)Nc2ccccc2C)c1=S ?
Shiga toxin inh: -3.0; NS1 function inh: -0.6%; Pf growth 96h: inconclusive; Pf growth 48h: inconclusive; CHX counter: -2.2

Results for CCCOc1ccccc1C1NC(=O)NC(C)=C1C(=O)OCc1ccccc1 (centres undefined) ?
Shiga toxin inh: 2.1; NS1 function inh: 2.8%; Pf growth 96h: -4.3%; Pf growth 48h: 13.1µM*; CHX counter: -2.0

Results for Cc1ccccc1-c1nnc(CS(=O)(=O)c2ccccc2)o1 ?
Shiga toxin inh: 60.8*; NS1 function inh: 8.7%; Pf growth 96h: inconclusive; Pf growth 48h: 185.3%; CHX counter: 43.4*

How did CN(C)N1C(N)=C(C#N)C(c2cccnc2)C2=C1CCCC2=O (centres undefined) do in these assays?
Shiga toxin inh: -8.2; NS1 function inh: 8.0%; Pf growth 96h: 13.1µM*; Pf growth 48h: -16.5%; CHX counter: -1.2

Results for O=C(NC(=S)Nc1ccccn1)c1ccccc1 ?
Shiga toxin inh: 68.3*; NS1 function inh: -37.9%; Pf growth 96h: -7.0%; Pf growth 48h: 284.7%; CHX counter: 39.6*

Results for COc1cccc(NC(=O)CSc2nc3ccccc3nc2N2CCCC2)c1 ?
Shiga toxin inh: 56.9*; NS1 function inh: -3.7%; Pf growth 96h: 0.5%; Pf growth 48h: inconclusive; CHX counter: 36.9*

How did COc1ccc(C(=O)NNC(=O)Cc2ccc([N+](=O)[O-])cc2)cc1 do in these assays?
Shiga toxin inh: -8.7; NS1 function inh: 1.5%; Pf growth 96h: -3.3%; Pf growth 48h: 29.0%; CHX counter: -3.6

What do the screens show for `Cc1ccc2c(CN3CCC(C)CC3)cc(=O)oc2c1C`?
Shiga toxin inh: 123.1*; NS1 function inh: 0.4%; Pf growth 96h: inconclusive; Pf growth 48h: inconclusive; CHX counter: 54.9*

What do the screens show for `COc1ccc(C(=O)Nc2cc(Cl)ccc2Cl)c(OC)n1`?
Shiga toxin inh: 21.4; NS1 function inh: -1.3%; Pf growth 96h: 21.2%; Pf growth 48h: 13.7%; CHX counter: 17.8*

Results for COc1ccc2c(c1)C(SCC(=O)NCCc1ccc(Cl)cc1)CC(C)(C)O2 (centres undefined) ?
Shiga toxin inh: -14.4; NS1 function inh: -47.6%; Pf growth 96h: inconclusive; Pf growth 48h: inconclusive; CHX counter: -5.5

What do the screens show for `COc1ccc(/C=C/C(=O)O)cc1S(=O)(=O)NCc1ccccc1`?
Shiga toxin inh: 26.3; NS1 function inh: -0.5%; Pf growth 96h: 0.0%; Pf growth 48h: 73.5%; CHX counter: -1.8

What do the screens show for `Cc1cc(NCCCO)n2c(nc3ccccc32)c1C#N`?
Shiga toxin inh: -18.4; NS1 function inh: 18.2%; Pf growth 96h: inconclusive; Pf growth 48h: 10.4µM*; CHX counter: -3.7

How did CC(Oc1ccc(C(C)(C)C)cc1)C(=O)NC1CC(C)(C)NC(C)(C)C1 (centres undefined) do in these assays?
Shiga toxin inh: -4.7; NS1 function inh: 11.5%; Pf growth 96h: 0.0%; Pf growth 48h: -3.9%; CHX counter: 1.9

How did CC(C)c1ccc(C(=O)Nc2cccnc2)cc1 do in these assays?
NS1 function inh: -44.1%; Pf growth 96h: 10.4µM*; Pf growth 48h: 317.3%; CHX counter: 36.5*

How did N#Cc1c(Cl)cccc1N1CCCC1 do in these assays?
Shiga toxin inh: -11.0; NS1 function inh: 2.0%; Pf growth 96h: 5.6%; Pf growth 48h: 14.2%; CHX counter: -3.5

What do the screens show for `C/C(=N\NC(=S)Nc1ccccc1C)c1ccc(O)cc1`?
Shiga toxin inh: 42.6; NS1 function inh: -0.4%; Pf growth 96h: inconclusive; Pf growth 48h: 0.0%; CHX counter: 12.6*

What do the screens show for `CC(CC(C)(C)C)CP(=O)(O)CC(C)CC(C)(C)C` (centres undefined)?
Shiga toxin inh: -20.4; CHX counter: -7.8

What do the screens show for `CCN(CC)S(=O)(=O)c1ccc(N2CCOCC2)c(NC(=O)C2=COCCO2)c1`?
Shiga toxin inh: -29.7; NS1 function inh: 3.4%; Pf growth 96h: 2.08µM*; Pf growth 48h: 3.29µM*; CHX counter: -2.9

What do the screens show for `CCOc1ccc(-c2nnc(-c3ccco3)o2)cc1OCC`?
Shiga toxin inh: 88.0*; NS1 function inh: -61.0%; Pf growth 96h: 123.3%; Pf growth 48h: 53.3%; CHX counter: 46.3*

What do the screens show for `Cc1ccc(OC(C)C(=O)N(C)c2ccccc2)c([N+](=O)[O-])n1` (centres undefined)?
Pf growth 96h: 17.7%; Pf growth 48h: 5.9%

How did COc1ccc2cc3cc(C(=O)N4CCCC(C)C4)oc3nc2c1 (centres undefined) do in these assays?
Shiga toxin inh: 82.0*; NS1 function inh: -1.0%; Pf growth 96h: 11.7µM*; Pf growth 48h: 18.1%; CHX counter: 37.7*

How did O=c1cc(CSc2ccc(Cl)cc2)nc(-c2ccccc2)[nH]1 do in these assays?
Shiga toxin inh: -5.8; Pf growth 96h: -2.7%; Pf growth 48h: -10.2%; CHX counter: 13.2

What do the screens show for `Cc1ccc(S(=O)(=O)Nc2cc3c4c(c2)C(C)C(=O)N4CCC3)cc1` (centres undefined)?
Pf growth 96h: inconclusive; Pf growth 48h: 10.4µM*

Results for COCc1cc(CN(C)C(=O)C2CCC(=O)N(Cc3cccc(OC)c3)C2)[nH]n1 (centres undefined) ?
Shiga toxin inh: 3.7; NS1 function inh: -2.8%; Pf growth 96h: 9.28µM*; Pf growth 48h: 0.9%; CHX counter: -4.2

Results for Cc1cccc(OCc2nc(C#N)c(N3CCCC3)o2)c1 ?
Shiga toxin inh: -2.0; NS1 function inh: -4.7%; Pf growth 96h: inconclusive; Pf growth 48h: 12.3%; CHX counter: 2.3

How did CCOC(=O)c1ccc(NC(=O)c2cccc(C)c2[N+](=O)[O-])cc1 do in these assays?
Shiga toxin inh: 51.6*; NS1 function inh: -6.3%; Pf growth 96h: 14.4%; Pf growth 48h: inconclusive; CHX counter: 20.3*

Results for CCOC(=O)c1cc(-c2ccccc2)sc1NC(=O)C(C)C ?
Shiga toxin inh: 9.9; NS1 function inh: -3.0%; Pf growth 96h: inconclusive; Pf growth 48h: inconclusive; CHX counter: 4.2

How did O=C(Cc1cccs1)NCc1cccc(CNC(=O)Cc2cccs2)c1 do in these assays?
Shiga toxin inh: -10.6; Pf growth 96h: 64.3%; Pf growth 48h: -10.8%; CHX counter: -3.1

How did CC(=O)c1c(C)[nH]c(C(=O)Nc2cccc(C)c2C)c1C do in these assays?
Shiga toxin inh: 16.7; NS1 function inh: -15.0%; Pf growth 96h: 17.1%; Pf growth 48h: 5.1%; CHX counter: -1.0

What do the screens show for `COc1ccc(C(=O)NCc2cn3cccc(C)c3n2)cc1OC`?
Shiga toxin inh: -10.5; NS1 function inh: 2.6%; Pf growth 96h: -9.5%; CHX counter: 0.9

How did Cc1ccc(Nc2c(-c3ccccc3O)nc3cnccn23)cc1 do in these assays?
Shiga toxin inh: -9.2; Pf growth 96h: 0.0%; Pf growth 48h: 5.86µM*; CHX counter: 5.5

Results for CCN(CC)c1nc(N2CCOCC2)c(C#N)c2c1CN(C)CC2 ?
Shiga toxin inh: -20.7; NS1 function inh: -4.2%; Pf growth 96h: 10.4µM*; Pf growth 48h: inconclusive; CHX counter: -5.5

Screening results deposited in PubChem by National Center for Advancing Translational Sciences (NCATS).
